PAX8 inh HTS = lowers PAX8-driven luciferase in RMG-I cells | RMG-I TPO-luciferase reporter, SteadyGlo, 24 h | inhibition, % at 12.6 µM | hit rate 1.2% among 360,000;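 active = mean replicate inhibition at least 60% with every replicate also reaching 60%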;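 also: luciferase light reporting Pax8 driven TPO promoter activity; plate controls were median of neutral control wells for no effect and mitoxantrone controls for full effect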
F508del corr = correctors of CFTR F508del function in bronchial epithelial cells; CFBE cells, YFP halide quenching; stimulated with forskolin plus potentiator P3; % fluorescence drop versus neutral controls; activity (quench increase), % at 7.58 µM; hit rate 0.36% among 350,000; AID 720511;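 active = mean added fluorescence quench of at least 8% versus neutral control, with both replicates also reaching 8%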;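 also: cells transiently co-express mutant CFTR-F508del with the halide-sensitive YFP; corrector assay measuring rescue of mutant channel to the surface after 24 h compound exposure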
INS-1E GSIS act = primary screen for activators of insulin secretion dependent on glucose, INS-1E cells, GLuc reporter luminescence. INS-1E GLuc reporter insulin secretion, 2-3 h. activation, % at 16.6 µM. hit rate 0.61% among 370,000;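 active = lowest replicate activation of at least 40%, so every replicate reaches that level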;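 also: 0% = median of neutral control wells and 100% = median of IBMX positive control wells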
EWS-Fli block = EWS/Fli transcriptional activity inhibition | A673 NR0B1-luciferase reporter, viability-normalised | inhibition, % at 12.6 µM | AID 651661 | hit rate 0.67% among 350,000;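 active = mean inhibition of at least 50% after viability correction, with every replicate also passing that limit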;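 also: firefly luciferase signal divided by Alamar Blue viability fluorescence both relative to DMSO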
Env fusion inh = blocks HIV Env-driven cell-cell fusion | HeLa-JRFL Env/CEM21 cell fusion, luciferase | hit rate 1.1% among 360,000 | inhibition, % at 12.3 µM;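 active = mean replicate inhibition score of at least 50 and every replicate individually at or above 50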;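 also: 0% = plate neutral controls and 100% = maraviroc near 300 nM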
PGC1a acetyl inh = lowers PGC1a acetylation signal in U2OS cells; AID 651687; inhibition, % at 15.6 µM; AlphaScreen anti-acetyl-lysine; with virally co-expressed GCN5 acetyltransferase; hit rate 0.17% among 350,000;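 active = every replicate shows inhibition of at least 40%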;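 also: 0% = neutral control wells and 100% = positive control wells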
The depositor's hits bear a star; ! = a repeat was not active; [ ] = remark or other dose. Sampled rows, rich in hits. Any-hit rate of the full collection: about 2.7%.

`Cc1ccc(-c2ccc3c(c2)O[C@H](CN(C)Cc2ccccn2)[C@@H](C)CN([C@H](C)CO)S3(=O)=O)cc1` gave F508del corr 16*, INS-1E GSIS act -31, EWS-Fli block 63*, Env fusion inh -11[16.7 µM] and PGC1a acetyl inh -8.
For CCCN(CCC)c1ncnc2nc[nH]c12 the results were PAX8 inh HTS -28, F508del corr 4, INS-1E GSIS act 24, EWS-Fli block -9, Env fusion inh 62* and PGC1a acetyl inh 37.
Screening COc1ccccc1Cc1c(-c2ccc(C)cc2)nc2ccc(Br)cn12 returned PAX8 inh HTS -175, F508del corr 5, INS-1E GSIS act -12, EWS-Fli block -85, Env fusion inh -171 and PGC1a acetyl inh 0.
For COc1ccc(-c2cn(-c3ccc(Br)cc3)c3[n+]2CCS3)cc1 the results were PAX8 inh HTS 65*, INS-1E GSIS act -26, EWS-Fli block 6, Env fusion inh 19 and PGC1a acetyl inh -2.
C#CCOCCOCCOCCNc1nc(N2CCN(C(=O)[C@H]([C@@H](C)CC)n3cc(CCC(=O)O)nn3)CC2)nc(N2CCN(C(=O)[C@H](CCCCN)n3cc(CCCC)nn3)CC2)n1 was read as PAX8 inh HTS 5, F508del corr 9.2*, INS-1E GSIS act -8, EWS-Fli block -12 and Env fusion inh -39.
For COc1ccc(S(=O)(=O)Nc2ccc3c(c2)C(=O)N([C@H](C)CO)C[C@@H](C)[C@@H](CN(C)Cc2ccc(Cl)c(Cl)c2)O3)cc1 the results were F508del corr 13*, INS-1E GSIS act -10, EWS-Fli block 15, Env fusion inh -1[16.7 µM] and PGC1a acetyl inh 9.
For CCCCCCNC(=O)O[C@H]1Cn2c(=O)n(CCCCCC)c(=O)n2[C@@H]2CN(S(=O)(=O)c3ccc(C)cc3)C[C@]12O the results were PAX8 inh HTS 34, F508del corr 1, INS-1E GSIS act -31, EWS-Fli block -3 and Env fusion inh 8.
Screening COc1cc(CN2C[C@@H]3N[C@H](C2)C3c2ccc(/C=C/c3ccccc3)cc2)cc(OC)c1 (stereo partly specified) returned PAX8 inh HTS -32, F508del corr -8, INS-1E GSIS act 84*!, EWS-Fli block 8 and PGC1a acetyl inh -39.
`COc1cc(/C=C/c2cccc[n+]2C)ccc1OCC(=O)Nc1ccccc1C` gave PAX8 inh HTS 6, F508del corr 1, INS-1E GSIS act 5, EWS-Fli block 1 and Env fusion inh 12.
`CCn1c2ccccc2c2cc(NC(=O)c3cc(OC)c(OC)c(OC)c3)ccc21` gave F508del corr 2, INS-1E GSIS act -6, EWS-Fli block 39 and PGC1a acetyl inh 25.
For C[C@H](CO)N1C[C@H](C)[C@@H](CN(C)C(=O)Nc2cccc3ccccc23)OCCCC[C@H](C)Oc2ccc(NS(=O)(=O)c3ccc(Cl)cc3)cc2C1=O the results were PAX8 inh HTS 42, F508del corr -1, INS-1E GSIS act 15, EWS-Fli block 11, Env fusion inh 12[16.7 µM] and PGC1a acetyl inh -9.
For Cc1ccc2nc(SCC(=O)c3cc(C)n(C)c3C)[nH]c2c1 the results were INS-1E GSIS act 0 and PGC1a acetyl inh 10.
COc1ccc(S(=O)(=O)Nc2ccc3c(c2)CC(=O)N([C@@H](C)CO)C[C@H](C)[C@@H](CN(C)S(C)(=O)=O)O3)cc1 was read as PAX8 inh HTS 6, F508del corr -2, INS-1E GSIS act 14, EWS-Fli block -9, Env fusion inh 3[16.7 µM] and PGC1a acetyl inh -16.
O=C(Cc1cccs1)Nc1nnc(Cc2ccccc2)s1 was read as INS-1E GSIS act -4 and PGC1a acetyl inh -7.
`Cc1cc(C)c2nc3sc(C(=O)N4CCOCC4)c(N)c3cc2c1` gave PAX8 inh HTS 69*, F508del corr 2, INS-1E GSIS act 0, EWS-Fli block 48, Env fusion inh -356 and PGC1a acetyl inh 7.
Screening CCOc1ccc(CCNC(=O)COC(=O)c2cccnc2OCC)cc1OCC returned INS-1E GSIS act 61*, Env fusion inh -82 and PGC1a acetyl inh 3.
For Cc1ccc(N2CN(Cc3ccco3)CNC2=S)c(C)c1 the results were PAX8 inh HTS 61*, F508del corr -2, INS-1E GSIS act -17 and EWS-Fli block 13.
`CCOC(=O)[C@@H]1[C@H]2COc3cc(OC)ccc3[C@H]2N2C(=O)N(c3cccc(F)c3)C(=O)[C@@]12C` gave PAX8 inh HTS 6, F508del corr -2, INS-1E GSIS act -7, EWS-Fli block -11, Env fusion inh 95* and PGC1a acetyl inh -27.
`CCNC(=O)C[C@@H]1CC[C@H]2[C@@H](COc3ccc(NC(=O)Nc4ccccc4F)cc3C(=O)N2C)O1` gave PAX8 inh HTS 1, F508del corr 3, INS-1E GSIS act -2, EWS-Fli block 1, Env fusion inh -14[16.7 µM] and PGC1a acetyl inh -10.
`Cc1ccc(S(=O)(=O)Nc2ccc3c(c2)CC(=O)N([C@H](C)CO)C[C@H](C)[C@@H](CN(C)S(=O)(=O)c2ccccc2)O3)cc1` gave PAX8 inh HTS 12, F508del corr 8, INS-1E GSIS act -14, EWS-Fli block 6, Env fusion inh -8[16.7 µM] and PGC1a acetyl inh -5.
CO[C@H]1CN(C)C(=O)c2ccc(NC(=O)Nc3c(C)noc3C)cc2OC[C@@H](C)N(CC2CC2)C[C@@H]1C was read as PAX8 inh HTS -18, F508del corr 0, INS-1E GSIS act 15, EWS-Fli block -5, Env fusion inh -9[16.7 µM] and PGC1a acetyl inh 9.
Cc1ccc2nc(NCCO)nc(-c3ccccc3)c2c1 was read as Env fusion inh -76 and PGC1a acetyl inh 3.
`CO[C@@H]1CN(C)C(=O)c2cc(NC(=O)C3CC3)ccc2OC[C@@H](C)NC[C@@H]1C` gave PAX8 inh HTS -22, F508del corr 3, INS-1E GSIS act 8, EWS-Fli block -3 and PGC1a acetyl inh 3.
`Cc1ccccc1C(=O)O/N=C/c1c(N2CCOCC2)n(C)c2ccccc12` gave Env fusion inh 60* and PGC1a acetyl inh 7.
Screening CC(C)C[C@H]1CN([C@@H](Cc2ccc(O)cc2)CN2CCC[C@H]2CN2C(=O)C(=O)NC[C@@H]2Cc2ccccc2)C(=O)C(=O)N1CCc1ccccc1 returned PAX8 inh HTS -13, F508del corr 3, EWS-Fli block 5 and Env fusion inh 5.
For COc1ccc(-c2ccc(C3[C@@H]4CN(Cc5cc(OC)cc(OC)c5)C[C@H]3N4)cc2)cc1 (stereo partly specified) the results were PAX8 inh HTS 86*!, F508del corr -3, INS-1E GSIS act 3, EWS-Fli block -3 and PGC1a acetyl inh -24.
`C[C@@H]1CN([C@@H](C)CO)C(=O)c2cccc(NC(=O)Nc3cccc4ccccc34)c2O[C@H]1CN(C)C(=O)NC1CCCCC1` gave PAX8 inh HTS -9, F508del corr 1, INS-1E GSIS act 5, EWS-Fli block 2, Env fusion inh 1[16.7 µM] and PGC1a acetyl inh -1.
CN(C)c1cc[n+](CC(=O)Nc2ccc(Cl)c([N+](=O)[O-])c2)cc1 was read as PAX8 inh HTS 63*, F508del corr 1, INS-1E GSIS act 0, EWS-Fli block 18, Env fusion inh 10 and PGC1a acetyl inh -5.

Screening data as filed in PubChem.
